Bioassay records (PubChem BioAssay)
PI5P4K alpha inh = qHTS for Inhibitors of phosphatidylinositol 5-phosphate 4-kinase (PI5P4K) | PI5P4Kalpha enzyme, ADP-Glo luminescence, 60 min; hits give low values | 1.2% of 330,000 active | Phosphatidylinositol 5-phosphate 4-kinase type-2 alpha (Homo sapiens), P48426 | max response, %; active = max response of -50% or lower; inconclusive = between -30% and -50%; inactive = -30% or higher; note: value at the top dose of about 77 µM
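Controls without substrate or without enzyme flank wells where PI5P4Kalpha converts substrate using 5 microM ATP (final). Incubation lasts 60 minutes at room temperature; ADP formed is read by ADP-Glo luminescence.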
BLM inh-1 = qHTS Assay for Inhibitors of Bloom's syndrome helicase (BLM) | RecQ-like DNA helicase BLM (Homo sapiens), P54132 | recombinant BLM DNA unwinding, fluorescence dequenching | Potency, µM (doses to about 56.1 µM), usual class: inhibitors | 0.2% of 350,000 active | AID 2528, 2010; note: nearly all actives have a fitted effect of over 35% in size
RECQ1 inh-1 = qHTS Assay for Inhibitors of RecQ-Like Dna Helicase 1 (RECQ1). RECQ1 DNA unwinding, red fluorescence kinetic read. Potency, µM (titrated, usually from 57.3 µM), most hits filed as inhibitors. 0.54% of 240,000 active. AID 2549, 2010; note: nearly all actives have a fitted effect of over 30% in size
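50 nM RECQ1T1 preincubated 15 min with compound in Tris pH 8.0 buffer with MgCl2, DTT, Tween-20 and 2.5 ug/ml poly(dI-dC); started with 200 nM TAMRA/BHQ-2 forked duplex and 2 mM ATP. Unwinding read as fluorescence (525/598 nm), two reads 2 h apart.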
FEN1 inh = qHTS Assay for the Inhibitors of Human Flap endonuclease 1 (FEN1). Recombinant FEN1 flap cleavage, fluorescence, 15 min. AID 588795, 2011. Potency, µM (series often up to 114 µM), hits mostly inhibitors. P39748. 0.35% of 390,000 active; note: nearly all actives have a fitted effect of over 65% in size
Target sequence (P39748 whole entry, looked up): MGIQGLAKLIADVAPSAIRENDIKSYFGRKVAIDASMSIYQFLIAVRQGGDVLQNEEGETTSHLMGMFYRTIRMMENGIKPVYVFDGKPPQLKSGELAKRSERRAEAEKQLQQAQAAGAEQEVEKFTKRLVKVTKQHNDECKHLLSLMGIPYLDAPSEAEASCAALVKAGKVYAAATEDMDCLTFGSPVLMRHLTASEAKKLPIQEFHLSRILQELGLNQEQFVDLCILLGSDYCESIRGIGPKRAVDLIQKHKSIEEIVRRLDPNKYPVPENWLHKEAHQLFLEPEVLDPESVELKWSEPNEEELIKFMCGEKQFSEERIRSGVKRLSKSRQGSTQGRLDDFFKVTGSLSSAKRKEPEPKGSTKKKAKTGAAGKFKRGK
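FEN1 at 10 nM, compound pretreatment for 15 min (room temperature), 50 nM final substrate to initiate; endpoint reads at 0 and 15 min; DMSO-only plates used as vehicle background.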
GCN5L2 inh = qHTS Assay for Inhibitors of GCN5L2. Histone acetyltransferase KAT2A (Homo sapiens), Q92830. GCN5L2 HAT assay, ThioGlo1 CoA-SH fluorescence. Potency, µM (highest dose often 58.9 µM), actives largely listed as inhibitors. 0.21% of 390,000 active. AID 504327, 2011
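Fluorescence readout, Ex340nm/Em540nm: ThioGlo1 (50uM final) reacts with free CoA thiol released as 20nM GCN5L2 acetylates H3(1-25) peptide (75uM) using acetyl-CoA (70uM). Compound and enzyme sat 15 min beforehand; 20 min room-temperature reaction.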
APE1 inh-1 = qHTS Assay for Inhibitors of the Human Apurinic/apyrimidinic Endonuclease 1 (APE1) | DNA repair nuclease/redox regulator APEX1 (Homo sapiens), P27695 | recombinant APE1, TAMRA/BHQ-2 abasic DNA cleavage fluorescence | Potency, µM (titrated, usually from 65.8 µM), actives largely listed as inhibitors | 0.35% of 350,000 active | AID 2517, 2012; note: nearly all actives have a fitted effect of over 55% in size
Target sequence (P27695 whole entry, looked up): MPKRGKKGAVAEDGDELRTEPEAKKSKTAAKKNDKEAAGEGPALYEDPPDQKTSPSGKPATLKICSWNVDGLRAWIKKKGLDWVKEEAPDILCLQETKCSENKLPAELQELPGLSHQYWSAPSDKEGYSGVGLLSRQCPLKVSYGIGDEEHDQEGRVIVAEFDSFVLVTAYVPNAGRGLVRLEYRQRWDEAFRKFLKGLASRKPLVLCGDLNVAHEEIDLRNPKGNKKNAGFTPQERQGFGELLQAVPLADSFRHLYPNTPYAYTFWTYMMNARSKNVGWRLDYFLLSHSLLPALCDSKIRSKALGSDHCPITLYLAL
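Quantitative HTS: incision of a TAMRA/BHQ-2 double-stranded substrate bearing a tetrahydrofuran abasic site by 0.75 nM APE1 raises fluorescence. Substrate 50 nM final, added after 15 min compound preincubation at room temperature; progress as third-minus-first kinetic read difference.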
APE1 dye cs = Counterscreen for APE1 Inhibitors: Fluorescent Dye Displacement Assay. shares compounds with APE1 inh-1. DNA fluorescent dye displacement counterscreen, fluorescence. Potency, µM (highest dose often 28.5 µM), actives largely listed as inhibitors. 7% of 480 active;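 note: loss of thiazole orange fluorescence as the dye is displaced from duplex DNA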
Endo IV inh = Counterscreen for APE1 Inhibitors: qHTS Assay for Inhibitors of Endonuclease IV; E. coli Endo IV, fluorogenic AP-site DNA cleavage; 4% of 560 active; Potency, µM (highest dose often 27.1 µM), hits mostly inhibitors; AID 2565, 2010; shares compounds with APE1 inh-1
APE1 inh-2 = Confirmation qHTS Assay for Inhibitors of the Human Apurinic/apyrimidinic Endonuclease 1 (APE1); shares compounds with APE1 inh-1; Potency, µM (doses to about 57.1 µM), usual class: inhibitors; AID 2572, 2010; purified APE1, fluorogenic abasic-site DNA cleavage; 44% of 750 active; note: nearly all actives have a fitted effect of over 30% in size
APE1 FP = qHTS FP-Based Assay for Inhibitors of the Human Apurinic/apyrimidinic Endonuclease 1 (APE1). shares compounds with APE1 inh-1. APE1 binding to TAMRA-labelled double-stranded DNA, fluorescence polarization displacement. Potency, µM (titrated, usually from 28.5 µM), most hits filed as inhibitors. 7% of 480 active
BLM inh-2 = qHTS Confirmation Assay for Inhibitors of Bloom's syndrome helicase (BLM); BLM DNA unwinding, fluorescence quenching, biochemical; 40% of 220 active; shares compounds with BLM inh-1; Potency, µM, most hits filed as inhibitors; AID 2585, 2010;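 note: strand separation dequenches TAMRA so unwinding raises red fluorescence; series mostly up to about 69 µM; nearly all actives have a fitted effect of over 45% in size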
RECQ1 conf = Confirmation qHTS Assay for Inhibitors of RecQ-Like Dna Helicase 1 (RECQ1); AID 2708, 2010; Potency, µM (highest dose often 229 µM), usual class: inhibitors; RECQ1 helicase DNA unwinding, fluorescence; 28% of 610 active; shares compounds with RECQ1 inh-1; note: nearly all actives have a fitted effect of over 45% in size
ADP FP counter = Counterscreen for RECQ1 Inhibitors: ADP Fluorescence Polarization Displacement Assay; AID 2711, 2010; shares compounds with RECQ1 inh-1; Potency, µM (top dose mostly 228 µM), actives largely listed as inhibitors; ADP fluorescence polarization displacement counterscreen; 27% of 530 active; note: nearly all actives have a fitted effect of over 45% in size
RECQ1 inh-2 = Confirmation qHTS Assay for Inhibitors of RecQ-Like Dna Helicase 1 (RECQ1) - Round 2 Cherry Picks. recombinant RECQ1 DNA unwinding, red fluorescence. AID 504841, 2011. 15% of 1,100 active. Potency, µM (titrated, usually from 119 µM), usual class: inhibitors. shares compounds with RECQ1 inh-1; note: nearly all actives have a fitted effect of over 50% in size
ADP-Glo interf = qHTS for Inhibitors of PI5P4K: ADP-Glo counter assay. ADP-Glo detection counter-screen, luciferase luminescence, no enzyme. 1,100 tested, under 10 active. AID 743285, 2014. shares compounds with PI5P4K alpha inh. Potency, µM (series often up to 76.9 µM), most hits filed as inhibitors
Of the large screens only hits and unclear results are named; the others gave an inactive call (follow-up assays come after a bar, where shown). Sampled rows, rich in hits. Any-hit rate of the full collection: about 1.5%. Unless noted, calls come from the whole dose curve; as a rule, active = well fitted curve in the direction sought with a large enough effect; inconclusive = small, poorly fitted or top-dose-only effect, or another doubt; inactive = no such curve, though single readings can be large; an effect the other way counts as inactive or inconclusive.

CCCCc1ccc(NC(=O)COC(=O)c2ccccc2OCC(=O)Nc2ccc(Br)cc2)cc1	none (no result: PI5P4K alpha inh, BLM inh-1, RECQ1 inh-1, GCN5L2 inh, APE1 inh-1)
O=C(CSc1nc(-c2ccc(F)cc2)nc2c1Cc1ccccc1O2)Nc1ccc(C(=O)O)cc1	BLM inh-1 8.9µM, RECQ1 inh-1 inconclusive, FEN1 inh inconclusive, GCN5L2 inh 14µM, APE1 inh-1 inconclusive | APE1 dye cs 3.2µM | Endo IV inh inconclusive | APE1 inh-2 4.5µM | APE1 FP inactive | BLM inh-2 29µM
O=C(NCc1ccccc1C(F)(F)F)c1cccc2c1C(=O)c1ccc(N3CCOCC3)cc1S2(=O)=O	none (no result: BLM inh-1, RECQ1 inh-1)
CNC(=S)N/N=C/c1cc(Br)cc(Br)c1O	PI5P4K alpha inh inconclusive, GCN5L2 inh inconclusive
COc1ccccc1-n1cnc2c(c1=O)c1nc3ccccc3nc1n2-c1ccc(C)cc1	BLM inh-1 10µM, FEN1 inh inconclusive, GCN5L2 inh inconclusive | BLM inh-2 inactive
O=C(COC(=O)c1cc2c(s1)CCC2)Nc1ccc(F)cc1	PI5P4K alpha inh inconclusive, BLM inh-1 16µM, RECQ1 inh-1 22µM, GCN5L2 inh inconclusive, APE1 inh-1 16µM | APE1 dye cs inconclusive | Endo IV inh inactive | APE1 inh-2 10µM | APE1 FP inconclusive | BLM inh-2 inconclusive | RECQ1 inh-2 inconclusive
Cc1ccc(NC(=O)c2cc(S(=O)(=O)NCCc3ccccc3)ccc2F)cc1Cl	RECQ1 inh-1 inconclusive | RECQ1 inh-2 inactive
COc1cc(C(=O)O[C@H]2C/C(C)=C/CC/C(C)=C/[C@@H](O)C2C(C)C)ccc1O (stereo partly drawn)	APE1 inh-1 inconclusive (no result: PI5P4K alpha inh, FEN1 inh)
O=C(O)Cc1ccc(C(=O)CSc2ccccc2)s1	PI5P4K alpha inh -59, RECQ1 inh-1 inconclusive, APE1 inh-1 inconclusive | APE1 dye cs inactive | Endo IV inh inactive | APE1 inh-2 inconclusive | APE1 FP inactive | RECQ1 inh-2 inactive
COc1ccc2c(c1)C(=NNC(=O)c1ccccn1)c1cc(OC)ccc1-2	PI5P4K alpha inh inconclusive, BLM inh-1 10µM | BLM inh-2 29µM
O=C(Nc1nc(-c2ccco2)c(-c2ccco2)s1)C1CC(=O)N(c2ccc3c(c2)OCCO3)C1 (stereo not drawn)	PI5P4K alpha inh -76, BLM inh-1 14µM, RECQ1 inh-1 7.9µM, FEN1 inh inconclusive, GCN5L2 inh inconclusive, APE1 inh-1 2.5µM | APE1 dye cs 11µM | Endo IV inh inactive | APE1 inh-2 inconclusive | APE1 FP inactive | RECQ1 conf 28µM | ADP FP counter 40µM | RECQ1 inh-2 inconclusive | ADP-Glo interf inactive
Cc1ccc2nc(/C(C#N)=C/c3ccc(-c4cccc([N+](=O)[O-])c4)o3)[nH]c2c1	BLM inh-1 22µM, FEN1 inh 45µM | BLM inh-2 13µM
NS(=O)(=O)c1ccc(N=C2C(=O)Nc3ccccc32)cc1	none
CCOC(=O)c1sc(=S)n(-c2ccccc2)c1N	none
O=C(NN1C(=O)/C(=C/C=C/c2ccco2)SC1=S)c1ccncc1	PI5P4K alpha inh -79, RECQ1 inh-1 3.5µM, FEN1 inh 7.1µM, APE1 inh-1 4.5µM | APE1 dye cs inactive | Endo IV inh inactive | APE1 inh-2 4.5µM | APE1 FP inconclusive | RECQ1 conf 22µM | ADP FP counter 13µM
CCN(CC)CCC(c1ccc(N(C)C)cc1)c1c(OC)cc(OC)c2c1OC(=O)CC2c1ccc(N(C)C)cc1 (stereo not drawn)	none (no result: PI5P4K alpha inh, GCN5L2 inh)
COc1ccc(C(CC(=O)N2CCCCC2)c2c(OC)cc(OC)c3c(-c4ccccc4)cc(=O)oc23)cc1 (stereo not drawn)	PI5P4K alpha inh -81, RECQ1 inh-1 inconclusive, APE1 inh-1 25µM | APE1 dye cs inactive | Endo IV inh inconclusive | APE1 inh-2 7.9µM | APE1 FP 14µM | ADP-Glo interf inactive
COc1ccc(-n2c(SCC(=O)Nc3nccs3)nnc2-c2ccoc2C)cc1	none | RECQ1 conf inactive | ADP FP counter inactive
CCC[C@@H]1NC(=O)[C@@H](NC(C)=O)CSSC[C@@H](C(N)=O)NC(=O)CNC(=O)[C@H](Cc2c[nH]c3ccccc23)NC(=O)[C@H](CCCN=C(N)N)NC(=O)[C@H](Cc2ccc3ccccc3c2)NC(=O)[C@H](Cc2cnc[nH]2)NC(=O)[C@H](CCCN=C(N)N)NC1=O	none (no result: PI5P4K alpha inh, FEN1 inh)
COc1ccccc1-c1nnc2n1N=C(c1c(OC)cccc1OC)CS2	none (no result: PI5P4K alpha inh, FEN1 inh, GCN5L2 inh)
COc1cc2nc(C#N)nc(N)c2cc1OC	none (no result: PI5P4K alpha inh, BLM inh-1, RECQ1 inh-1, GCN5L2 inh, APE1 inh-1)
